FLuc counter – firefly luciferase modulation, counter-screen for miR-21 project; P08659; purified FLuc, Km substrates, luminescence inhibition; Potency, µM (doses to about 57.5 µM), for inactives: at the highest dose activity change, negative = inhibition, usual class: inhibitors; 360,000 tested, 6.9% active;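 further: plate controls were vehicle for no effect and reference inhibitor for full effect; nearly all actives have a fitted effect of over 55% in size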
Target sequence (P08659 whole entry, looked up): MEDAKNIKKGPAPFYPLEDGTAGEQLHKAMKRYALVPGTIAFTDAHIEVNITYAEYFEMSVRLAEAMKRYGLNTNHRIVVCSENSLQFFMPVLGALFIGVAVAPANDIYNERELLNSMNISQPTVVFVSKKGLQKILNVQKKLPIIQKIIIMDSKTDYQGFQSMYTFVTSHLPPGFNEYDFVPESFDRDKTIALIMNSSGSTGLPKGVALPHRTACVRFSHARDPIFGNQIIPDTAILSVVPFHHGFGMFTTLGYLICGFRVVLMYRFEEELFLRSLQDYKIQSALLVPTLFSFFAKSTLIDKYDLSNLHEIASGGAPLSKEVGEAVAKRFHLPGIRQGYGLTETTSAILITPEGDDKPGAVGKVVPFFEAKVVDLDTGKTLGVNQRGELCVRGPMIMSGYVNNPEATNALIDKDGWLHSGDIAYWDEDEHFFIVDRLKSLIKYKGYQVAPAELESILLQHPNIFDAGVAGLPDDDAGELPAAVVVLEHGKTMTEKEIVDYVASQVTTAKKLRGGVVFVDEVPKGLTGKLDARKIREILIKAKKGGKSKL
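Purified P. pyralis luciferase, 10 nM final, with Km-level 10 uM D-luciferin and 10 uM ATP in 50 mM Tris acetate pH 7.5, 10 mM Mg acetate, 0.01% Tween-20, 0.05% BSA; 6-point qHTS titration about 60 µM downward; luminescence read.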
Rab9 prom act – Rab9 promoter activation. AID 485297. 320,000 tested, 2.8% active. Huh7 Rab9 promoter-luciferase reporter, luminescence, 24 h. Potency, µM (top dose mostly 9.22 µM), for the others: at the top dose activation, negative = inhibition, usual class: activators; further: % of control where 0% means no effect; nearly all actives have a fitted effect of over 60% in size
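Huh7 cells stably carrying a Rab9 promoter-luciferase reporter, 1500 cells per well in OP-MEM I with 10% FBS, treated with compound 24 hours at 37C. Luciferase activity read by luminescence after 10 minutes with Amplite reagent.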
SMN2 splice up – enhancers of SMN2 splice variant expression | HEK293 SMN2-luciferase splicing reporter, luminescence, 30-36 h | Potency, µM (highest dose often 46.1 µM), for the others: top-dose activity change, positive = activation, actives largely listed as activators | 210,000 tested, 2.8% active; further: % of control where 0% means no effect; nearly all actives have a fitted effect of over 55% in size
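HEK293 cells carry an SMN2 […]–luciferase reporter in which exon 7 inclusion puts luciferase in frame. Cells were plated 10-12 h before compound addition, then incubated 30-36 h at 37C. ONE-Glo luminescence was read; sodium butyrate at 4.5 mM final served as control.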
NPC1 promoter act – NPC1 promoter activation. Huh7 NPC1 promoter luciferase reporter, 24 h. AID 485313. Potency, µM (titrated, usually from 9.22 µM), for the others: at the top dose activation, actives largely listed as activators. 320,000 tested, 2.4% active; further: % of control where 0% means no effect; nearly all actives have a fitted effect of over 60% in size
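In 1536-well qHTS, Huh7 cells harboring an NPC1 promoter–luciferase construct received compound for 24 h; activation was quantified by luminescence following luciferase reagent addition.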
ELG1 genotoxic – inducers of genotoxicity in HEK293T ELG1-luciferase cells; HEK293T ELG1-luciferase reporter, luminescence, 16 h; Potency, µM (doses to about 46 µM), without a hit: at the highest dose activity change, positive = activation, hits mostly activators; 330,000 tested, 1.3% active; AID 504466; further: % of control where 0% means no effect; nearly all actives have a fitted effect of over 60% in size
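Step 1: seed 2,000 HEK293T ELG1-luciferase cells per well. Step 2: add compound or DMSO, incubate 16 hr at 37 °C. Step 3: ONE-Glo, 30 min at room temperature, read luminescence.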
Active calls of the source: *; ? = inconclusive; / = no result shown; [ ] = dose if it differs, or a comment. Only some compounds are listed: those with a hit (about 7.5% of all), similar ones and a draw of the others. The call rests on the fitted dose curve; in most records, active means well fitted curve in the direction sought with a large enough effect; inconclusive means small, poorly fitted or top-dose-only effect, or another doubt; inactive means no such curve, though single readings can be large; an effect the other way counts as inactive or inconclusive. Potency means the concentration at half of the fitted maximal effect.

SMILES	FLuc counter	Rab9 prom act	SMN2 splice up	NPC1 promoter act	ELG1 genotoxic
O=C(CNC(=O)c1cccs1)N/N=C/c1c(F)cccc1Cl	21µM*	16%	/	13%	?
CCc1nnc(NC(=O)c2ccc(OC)cc2)s1	4.8µM*	0.32µM*	3.2µM*	0.71µM*	-9%
O=C1C2=C(Nc3cc([N+](=O)[O-])ccc3N2)O[C@@H]1c1ccc([C@H]2OC3=C(Nc4ccc([N+](=O)[O-])cc4N3)C2=O)cc1	/	/	10%[9.22 µM]	/	/
Cc1cc(NC(=O)NCc2ccccc2)c(=O)n(Cc2ccc(F)cc2)c1	1.7µM*	5%	/	-3%	3%
Cc1ccc(OCC(=O)Nc2ccccc2-c2ccccc2)cc1	15µM*	?	?	?	?
N#CCCCS(=O)(=O)c1nnnn1-c1ccc(Br)cc1	/	/	7%	/	/
c1ccn2c(SCc3cn4ccsc4n3)nnc2c1	17µM*	2.5µM*	14µM*	?	?
CC(=O)Nc1ccc(NC(=O)c2ccc(COc3ccc(Cl)cc3Cl)o2)cc1	-3%	/	23%	/	/
COc1cccc2c1nc(C)c1cc(C)oc12	21µM*	27%	?	20%	?
Cc1cccc(-c2noc(CNC(=O)c3ccoc3C)n2)c1	-1%	-1%	/	0%	8%
Cc1ccc(NC2Sc3ccccc3NC2=O)cc1Cl (stereo unspecified)	19µM*	0%	/	0%	-1%
COc1ccc(/C=C/C(=O)c2ccc(C)c([N+](=O)[O-])c2)cc1O	4.8µM*	-4%	2%	1%	9%
CN(C)S(=O)(=O)c1ccc2nc(NC(=O)c3cccnc3)sc2c1	3.8µM*	/	14µM*	/	/
Cc1c(C(=O)NCc2cccs2)oc2ccc(Br)cc12	19µM*	14%	-20%	1%	18µM*
Cc1ccc(OCC(=O)Nc2ccc(O)c(C(=O)O)c2)cc1C	17µM*	1%	-4%	1%	2%
O=C(CCN1C(=O)/C(=C/C=C/c2ccccc2)SC1=S)Nc1ccccn1	24µM*	5%	/	0%	17%
COc1ccccc1OCC(=O)NCCC1=CCCCC1	2%	-5%	12%	-2%	0%
CC1CCCCC1NC(=O)COC(=O)c1ccc2c(c1)NC(=O)CS2 (stereo unspecified)	/	/	/	/	1%
N/C(=N\OC(=O)/C=C/c1ccccc1)c1ccccn1	0.67µM*	2.5µM*	13µM*	?	4.1µM*
COc1ccc(C2CC(=O)c3sc(NC(C)=O)nc3C2)cc1 (stereo unspecified)	27µM*	24%	-13%	26%	?
COc1ccc(OCCSc2nc3nc(C)cc(C)n3n2)cc1	-7%	-3%	-3%	-2%	2%
O=C(CCC(=O)c1ccc(F)cc1)OCc1nnc(-c2ccc([N+](=O)[O-])cc2)o1	-15%	2%	/	-3%	3%
CC(C)(C)CC(C)(C)NC(=O)/C=C/C(=O)O	7%	-5%	/	2%	-2%
CCN(CC)c1ccc(NC(=O)c2ccc(Br)o2)cc1	5.4µM*	0.79µM*	11µM*	1.6µM*	?
Cc1ccc(-c2cc(-c3ccccc3)no2)c(O)c1	0.17µM*	2µM*	/	3.2µM*	0.37µM*
SMILES	FLuc counter	Rab9 prom act	SMN2 splice up	NPC1 promoter act	ELG1 genotoxic
O=C(Nc1ccsc1C(=O)O)c1cccc(C(F)(F)F)c1	9.5µM*	?	/	3.2µM*	16µM*
COc1ccc(Nc2cc(C)c3ccccc3n2)cc1	13µM*	?	?	28%	?
Cc1cc(C)c(C)c(OCC(=O)O/N=C(\N)c2ccncc2)c1	0%	-1%	/	0%	-5%
COc1ccc(-c2nnn(CC(=O)N(Cc3ccco3)C(C(=O)NCC3CCCO3)c3ccco3)n2)cc1 (stereo unspecified)	2%	-2%	-8%	-3%	5%
COC(=O)c1cc(Cl)c(NC(=O)/C=C/c2ccc(OC)cc2)cc1OC	4%	3%	4%	-8%	8%
CN(C)Cc1c(C(=O)N/N=C/C2CC=CCC2)nnn1-c1nonc1N (stereo unspecified)	0%	-4%	/	-3%	3%
O=C(NC(=S)Nc1ccc2c(c1)OCO2)c1ccccc1	3.8µM*	1.6µM*	20µM*	1.4µM*	?

Compound activity: PubChem BioAssay, National Center for Advancing Translational Sciences (NCATS)
